Source: ChEMBL document CHEMBL3433997, “St. Jude Leishmania screening dataset” (2016)

Assays:
Assay type in all cases: functional
[1] = target: Solute carrier family 2, facilitated glucose transporter member 1 (Homo sapiens) (UniProt P11166); assay: ST_JUDE_LEISH: Cytotoxicity at 2uM final concentration against transgenic Leishmania Mexicana promastigotes LmGLUT1 that are glucose transport deficient and complemented with the human glucose transporter GLUT1. Activity is measured by DNA content using SYBR green in vitro
[2] = target: Hexose transporter 1 (Plasmodium falciparum) (UniProt O97467); assay: ST_JUDE_LEISH: Cytotoxicity at 2uM final concentration against transgenic Leishmania Mexicana promastigotes LmPfHT that are glucose transport deficient and complemented with the Plasmodium falciparum hexose transporter. Activity is measured by DNA content using SYBR green in vitro
[3] = target: Glucose transporter (Leishmania mexicana) (UniProt O61059); assay: ST_JUDE_LEISH: Cytotoxicity at 2uM final concentration against transgenic Leishmania Mexicana promastigotes LmGT2 that are glucose transport deficient and complemented with the L. Mexicana glucose transporter 2. Activity is measured by DNA content using SYBR green in vitro

Sequence of Solute carrier family 2, facilitated glucose transporter member 1 (Homo sapiens) (P11166 whole entry): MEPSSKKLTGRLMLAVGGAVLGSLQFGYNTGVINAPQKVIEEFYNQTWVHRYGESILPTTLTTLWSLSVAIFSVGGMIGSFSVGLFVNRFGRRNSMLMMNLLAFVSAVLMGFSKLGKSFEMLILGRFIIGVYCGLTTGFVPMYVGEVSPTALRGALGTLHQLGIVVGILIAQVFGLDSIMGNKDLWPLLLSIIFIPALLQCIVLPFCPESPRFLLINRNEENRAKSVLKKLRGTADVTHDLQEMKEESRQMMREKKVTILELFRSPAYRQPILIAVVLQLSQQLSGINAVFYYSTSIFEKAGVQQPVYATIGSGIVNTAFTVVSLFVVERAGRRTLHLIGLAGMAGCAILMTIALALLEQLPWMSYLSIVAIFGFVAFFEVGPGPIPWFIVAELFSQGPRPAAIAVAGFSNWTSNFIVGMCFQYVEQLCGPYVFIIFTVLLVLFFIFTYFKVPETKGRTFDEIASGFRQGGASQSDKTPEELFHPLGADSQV

Row | SMILES | inhibition [1] | inhibition [2] | inhibition [3]
1 | Cc1nn(-c2ccnc3cc(Cl)ccc23)c(C)c1C(=O)NCc1cc(Cl)cc(Cl)c1 | 0.16% | -0.98% | 1.27%
2 | Cc1cccc2nc(-c3ccc(-c4cccc(CNCc5ccc(CN)cc5)c4)s3)[nH]c12 | 3.9% | 3.91% | 4.55%
3 | O=C(/C=C/c1ccc(Cl)c(Cl)c1)NCCCCCN1CCCN(C(=O)Nc2cccc(Cl)c2)CC1 | 0.54% | 0.75% | 3.37%
4 | COc1ccc(-c2cnc3ccc(NCc4ccc(S(N)(=O)=O)cc4)nn23)cn1 | 4.78% | 4.83% | 5.05%
5 | CN(c1ccc(NC(=O)Nc2cc(C(C)(C)C)on2)cc1)c1ccnc(NCCN2CCOCC2)n1 | 32.3% | 57.4% | 5.4%
6 | COc1ccc(-c2ccc(NC(=O)c3cccc(C#N)c3)cc2)cc1CN1CCN(C)CC1 | 4.33% | 6.51% | 1.6%
7 | O=[N+]([O-])c1cc(C(c2ccc(O)c([N+](=O)[O-])c2)C(Cl)(Cl)Cl)ccc1O | 9.43% | 9.85% | 7.92%
8 | CC(=O)Nc1ccc(S(=O)(=O)Nc2ccc(Nc3nc(C)cc(N4CCCCC4)n3)cc2)cc1 | 5.51% | 5.79% | 5.54%
9 | CCN(CC)/C(=N/C(=N)NCc1cccc(Cl)c1)NCCCCCCN/C(=N\C(=N)NCc1cccc(Cl)c1)N(CC)CC | 4.23% | 4.83% | 2.27%
10 | CN1CCc2ccc(NC(=O)Nc3ccc(Cl)c(Cl)c3)cc2C1 | 4.69% | 3.67% | 3.54%
11 | CSC1=NC(=Nc2c(C)cccc2C)C2(CCCCC2)N1c1ccccc1Cl | -1.1% | -1.21% | -2.07%
12 | Cc1ccc(NC(=O)c2ccc3ncccc3c2)cc1OC1CCN(Cc2ccsc2)C1 (stereo unspecified) | 3.87% | 1.3% | 0.48%
